# Measured values as given in the supplement of paper PMC10941209.
# A number with no mark means an inactive call.
# System: Toxoplasma gondii RH 2F1 tachyzoites (intracellular in HFF)
# Test: parasite survival relative to DMSO control; higher = less antiparasitic activity, active = 20 or less
# Conditions: 1 µM; 72 h
# In short: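 Intracellular Toxoplasma gondii RH-2F1 tachyzoites, which express β-galactosidase, were grown in HFF cells (5 × 10^3 cells/well, 96-well plates) infected with 5 × 10^3 parasites in D2 medium for 3 h, then treated with compound at 1 μM for 72 h at 37°C in 5% CO2. Cells were lysed for 15 min, then CPRG was added and absorbance read at 570 nm after 30 min. Survival is the signal as a percentage of DMSO-treated infected controls, from 2 or more biological replicates.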
row,SMILES,parasite survival
1,NNC(=O)c1ccncc1,63.2%
2,CN(C)[C@@H]1C(=O)C(C(N)=O)=C(O)[C@@]2(O)C(=O)C3=C(O)c4c(O)c(NC(=O)CN5CCCC5)cc(F)c4C[C@H]3C[C@@H]12,34.5%
3,CC(C)(C)OC(=O)NCc1ccc(C(=O)N[C@H]2CCOC2=O)cc1,35%
4,Cc1ccc(N2CCC(CCOc3ccc(S(C)(=O)=O)cc3)CC2)nn1,73.2%
5,CC1=C(/C=C/C(C)=C/C=C/C(C)=C/C(=O)Nc2ccc(O)cc2)C(C)(C)CCC1,35.7%
6,Cc1ncc([N+](=O)[O-])n1CC(O)CN1CCOCC1 (centres undefined),52.5%
7,OB1OCc2cc(Cl)ccc21,57.2%
8,CC(C)(C)c1cc(C(=O)/C(C#N)=N/Nc2cccc(Cl)c2)no1,37.6%
9,C=C(C)n1c(=O)n(Cc2ccccc2C)c2ccccc21,44.5%
10,O=C(Nc1ccc(Cl)c(C(F)(F)F)c1)C(CCCl)C(=O)Nc1ccc(Cl)c(C(F)(F)F)c1,15.6% (active)
11,CC1CCc2c(N3CCC(O)CC3)c(F)cc3c(=O)c(C(=O)O)cn1c23 (centres undefined),51%
12,COc1cc(C(C(=O)NC2CCCCC2)N(C(=O)Cc2c[nH]c3ccccc23)c2ccc(C(C)C)cc2)cc(OC)c1OC (centres undefined),46.5%
13,O=S(=O)(Nc1ccccc1)c1ccc(NC(=S)Nc2ccccc2)cc1,47.2%
14,O=[N+]([O-])c1ccc2c(CCc3c[nH]c4ccccc34)c[nH]c2c1,43.3%
15,O=S(=O)(NCB(O)O)c1ccc(-c2nnn[nH]2)cc1C(F)(F)F,34.1%
16,NCC(=O)Nc1ccc(-n2nc(C(F)(F)F)cc2-c2ccc3c(ccc4ccccc43)c2)cc1,13.7% (active)
17,COc1ccc2c(c1OC)C(=O)OC2C1c2c(cc3c(c2OC)OCO3)CCN1C (centres undefined),68.3%
18,Cc1ccc(NC(=O)c2ccc(CN3CCN(C)CC3)cc2)cc1Nc1nccc(-c2cccnc2)n1,61%
19,O=C(O)C(Cc1c[nH]c2ccccc12)N1C(=O)c2ccccc2C1=O (centres undefined),46.6%
20,C[C@H](NC(=O)C(=O)Nc1ccccc1C(C)(C)C)C(=O)N[C@@H](CC(=O)O)C(=O)COc1c(F)c(F)cc(F)c1F,6% (active)

row,SMILES,parasite survival
1,O=C(Nc1ccc(N2CCN(C(=O)c3ccccc3)CC2)cc1)c1ccc2c(c1)OCO2,46.9%
2,CN(Cc1ccc(C(C)(C)C)cc1)Cc1cccc2ccccc12,37.9%
3,C[C@@]1(O)[C@H](O)[C@@H](CO)O[C@H]1n1ccc2c(N)ncnc21,58.6%
4,Cc1cccc(C)c1C(=O)Nc1nc(-c2ccccn2)cc2ccccc12,4.42% (active)
5,Cc1nc2ccc(Cl)cc2c(-c2ccccc2)c1CC(=O)O,79.3%
6,COc1cc2c(O)c3c(c(-c4ccc5c(c4)OCO5)c2cc1OC)C(=O)OC3,46.1%
7,Nc1nnc(-c2ccc(Cl)cc2)s1,59.9%
8,Oc1ccc(NCc2ccccc2OCc2ccccc2)cc1,39.5%
9,N#Cc1cc([N+](=O)[O-])ccc1Oc1ccccc1Cl,69%
10,CCCC1(C2CC2)c2cc(Cl)ccc2NC(=O)N1C (centres undefined),70.4%
11,Cc1nc(Nc2ccc(F)cc2)nc(N2CCc3ccccc3C2C)c1C (centres undefined),20.5%
12,O=C(CSc1nnc(Br)n1-c1ccc(C2CC2)c2ccccc12)Nc1ccc(C(=O)O)cc1Cl,61%
13,O=C(NCc1ccccc1Cl)c1cnc2ccccc2n1,45.6%
14,O=C(Nc1ccccc1C(=O)O)c1cccc(Oc2ccccc2)c1,39.4%
15,N#Cc1c(F)c(Cl)c(NCc2ccccc2)c(C#N)c1F,31.9%
16,O=c1ccc2ncc(=O)n3c2n1CC3CN1CCC(NCc2cc3c(cn2)OCCC3)CC1 (centres undefined),44.7%
17,OCCC#Cc1nc(-c2ccc(F)cc2)c(-c2ccncc2)n1CCCc1ccccc1,9.3% (active)
18,COc1cc(C2C3=C(CC(C)(C)CC3=O)Nc3ccccc3N2C(C)=O)ccc1OCc1ccccc1 (centres undefined),56.3%
19,CCCCc1ccc(-c2nc(C)c(C(=O)OC)s2)cc1,64%
